Reference: PubChem BioAssay (NCATS)
Several values for one entry are separate records, joined by “and”; a condition that tells them apart may be missing. Equal entries are not always repeated. Inconclusive results are not listed. Activity calls are given as the source filed them. Unless noted, the call rests on the fitted dose curve; in most records, active means well fitted curve in the direction sought with a large enough effect; inconclusive means small, poorly fitted or top-dose-only effect, or another doubt; inactive means no such curve, though single readings can be large; an effect the other way counts as inactive or inconclusive.

Assays:
[1] = target: Alpha-galactosidase A (Homo sapiens) (UniProt P06280); test: Counterscreen for Glucocerebrosidase Inhibitors: qHTS Assay for Human alpha-Galactosidase at pH 4.5 (AID 992); further: 0% is about no effect
Sequence of Alpha-galactosidase A (Homo sapiens) (P06280 whole entry, looked up): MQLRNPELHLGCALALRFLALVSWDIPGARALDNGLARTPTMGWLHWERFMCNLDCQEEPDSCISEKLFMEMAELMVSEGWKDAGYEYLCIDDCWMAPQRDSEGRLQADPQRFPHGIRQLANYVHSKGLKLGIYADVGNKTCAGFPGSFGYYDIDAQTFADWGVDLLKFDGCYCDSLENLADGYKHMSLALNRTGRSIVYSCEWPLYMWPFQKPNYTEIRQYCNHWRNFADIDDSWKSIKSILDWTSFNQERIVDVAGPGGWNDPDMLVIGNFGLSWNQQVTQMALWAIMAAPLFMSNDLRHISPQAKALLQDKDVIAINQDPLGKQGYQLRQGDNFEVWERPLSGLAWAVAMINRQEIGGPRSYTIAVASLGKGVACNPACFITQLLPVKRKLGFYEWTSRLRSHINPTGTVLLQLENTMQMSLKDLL
Procedure, shortened: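 Human enzyme (2 nM) with 80 uM 4-methylumbelliferyl alpha-D-galactopyranoside in 50 mM citric acid, 0.005% Tween-20, pH 4.5, 20 min at room temperature. Compounds 0.7 nM–77 uM; fluorescence Ex 365/Em 440 after pH 10 stop; AC50 from Hill fits.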

[2] = target: alpha-glucosidase (Oryza sativa, rice) (UniProt Q653V4); test: Counterscreen for Glucocerebrosidase Inhibitors: qHTS Assay for Rice alpha-Glucosidase at pH 5.0 (AID 997);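 further: 0% = full activity with enzyme and -100% = basal without enzyme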
Procedure, shortened: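 Rice alpha-glucosidase (4 nM final) with 400 uM 4-methylumbelliferyl-alpha-D-glucopyranoside in citrate buffer pH 5.0, 20 min at room temperature, stopped at pH 10; fluorescence 365/440 nm, compounds 0.7 nM–77 uM, AC50 from Hill fits.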

[3] = Validation of Assay for Modulators of Lamin A Splicing (AID 1459; active means well fitted curve in the direction sought with a large enough effect in the signal ratio; the % refers to the signal ratio;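 further: cells exposed to compound for two days before reading; 0% is about no effect; ratio rise marks activators and ratio drop marks inhibitors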)
Procedure, shortened: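 Splicing correction is reported by an EGFP-containing lamin A minigene in stably transfected S3 HeLa cells, while DsRed2 controls for viability and nonspecific signal. Cells are exposed to compounds for 48 hrs before the GFP over RFP ratio is taken.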

[4] = qHTS Assay for Lipid Storage Modulators (AID 1519; calls by dose curve; on activity change, negative = inhibition: on the % scale 0 is the no-effect control and ±100 the full control effect); conditions: Drosophila S3 cells, BODIPY lipid droplet/cell ratio, laser cytometry, cells loaded with oleic acid; for activity change, negative = inhibition: at 57.5 µM (top of the series)
Procedure, shortened: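 Cells seeded at 5,000 per well were treated with compounds over a concentration series and loaded with oleic acid (400 uM, as added). Lipid droplet fluorescence (488 nm excitation, 500-530 nm channel) was read by laser-scanning cytometry and normalized to 20 uM Triacsin C.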

[5] = target: DNA repair nuclease/redox regulator APEX1 (Homo sapiens) (UniProt P27695); test: qHTS Validation Assay for Inhibitors of the Human Apurinic/apyrimidinic Endonuclease 1 (APE1) (AID 1705; further: potency means the concentration at half of the fitted maximal effect;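 on activity change, negative = inhibition: TAMRA fluorescence gain over two minutes as APE1 cuts a quenched THF abasic duplex; on the % scale 0 is the no-effect control and ±100 the full control effect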)
Sequence of DNA repair nuclease/redox regulator APEX1 (Homo sapiens) (P27695 whole entry, looked up): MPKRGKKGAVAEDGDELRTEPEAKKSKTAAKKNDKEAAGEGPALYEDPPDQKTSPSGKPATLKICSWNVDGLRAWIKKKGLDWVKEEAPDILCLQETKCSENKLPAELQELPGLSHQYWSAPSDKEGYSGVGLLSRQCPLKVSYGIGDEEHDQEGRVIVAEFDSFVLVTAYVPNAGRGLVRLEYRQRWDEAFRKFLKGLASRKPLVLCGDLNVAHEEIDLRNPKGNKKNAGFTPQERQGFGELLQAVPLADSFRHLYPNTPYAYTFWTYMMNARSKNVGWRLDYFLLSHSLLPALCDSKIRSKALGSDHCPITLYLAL
Procedure, shortened: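 Endonuclease activity of human APE1 is followed as dequenching when the enzyme incises a tetrahydrofuran abasic site in a short duplex labelled 5'-TAMRA/3'-BHQ-2 (50 nM final), after 15 min enzyme–compound preincubation at room temperature.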

[6] = Counterscreen for APE1 Inhibitors: Fluorescent Dye Displacement Validation Assay (AID 1707);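 further: plate controls were ThO with dsDNA and no compound for no effect and ThO without dsDNA for full effect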
Procedure, shortened: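 Thiazole Orange (250 nM) bound to 50 nM TAMRA-labelled dsDNA with tetrahydrofuran abasic site; displacement by DNA-binding compounds lowers fluorescence. Buffer 50 mM Tris-HCl pH 7.5, 50 mM NaCl, 2 mM MgCl2, 0.01% Tween-20; endpoint read at 480/540 nm.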

[7] = qHTS for differential inhibitors of proliferation of Plasmodium falciparum line 7G8 (AID 1815);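 further: parasite growth measured after three days of incubation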; further: potency means the concentration at half of the fitted maximal effect;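 on activity change, negative = inhibition: plate controls were vehicle wells for no effect and reference inhibitor wells for full effect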
[8] = qHTS for differential inhibitors of proliferation of Plasmodium falciparum line GB4 (AID 1816); conditions: Potency: Plasmodium falciparum GB4 proliferation inhibition;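 further: parasite growth measured after 72 h incubation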; further: potency means the concentration at half of the fitted maximal effect;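 on activity change, negative = inhibition: 0% = vehicle DMSO and -100% = reference inhibitor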
[9] = qHTS for differential inhibitors of proliferation of Plasmodium falciparum line 3D7 (AID 1876); further: potency means the concentration at half of the fitted maximal effect
[10] = target: Endonuclease 4 (Escherichia coli (strain K12)) (UniProt P0A6C1); test: Counterscreen for APE1 Inhibitors: qHTS Validation Assay for Inhibitors of Endonuclease IV (AID 1708); further: potency means the concentration at half of the fitted maximal effect; on activity change, negative = inhibition: on the % scale 0 is the no-effect control and ±100 the full control effect
Procedure, shortened: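 qHTS concentration-response format; LOPAC1280 tested under APE1-screen conditions. 2 nM enzyme, 15 min compound preincubation at RT, then 50 nM TAMRA/BHQ-2 abasic substrate; kinetic fluorescence read, three reads at 60 s intervals.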

[11] = measured here: cell count channel max response
[12] = measured here: lipid channel max response

Cc1nc(N=Nc2ccc(C(=O)O)cc2)c(COP(=O)(O)O)c(C=O)c1O
inactive: outcome [1] | outcome [2] | outcome [3] | activity change, negative = inhibition [4] -0.137% | Potency [5] | Potency [6] | Potency [7] | Potency [8] | Potency [9]
-20.3%: max response [4, 12]
-21.8%: max response [4, 11]

Cn1c(=O)c2[nH]c(C3CCCC3)nc2n(C)c1=O
10.8% and -10.7%: max response [4, 11]
26.8% and -11.4%: max response [4, 12]
inactive: outcome [1] | outcome [3] | activity change, negative = inhibition [4] 11.7% and -0.538% | Potency [5] | Potency [6] | Potency [10] | Potency [7] | Potency [9]

N#Cc1cc2nc(O)c(O)nc2cc1[N+](=O)[O-]
active: Potency [5] 28.2 µM
inactive: outcome [1] | outcome [2] | outcome [3] | activity change, negative = inhibition [4] 3.63% and -0.314% | Potency [6] | Potency [7] | Potency [9]
13.7% and -35.1%: max response [4, 11]
18.1% and -33.4%: max response [4, 12]

O=C(O)/C(=C/c1c(C(=O)O)[nH]c2cc(Cl)cc(Cl)c12)c1ccccc1
-8.09%: max response [4, 11]
-9.3%: max response [4, 12]
inactive: outcome [1] | outcome [2] | outcome [3] | activity change, negative = inhibition [4] 0.679% | Potency [5] | Potency [6] | Potency [10] | Potency [9]

COc1cc(CNC(=O)CCCCCCC(C)C)ccc1O
inactive: outcome [1] | outcome [2] | outcome [3] | activity change, negative = inhibition [4] 0.247% | Potency [5] | Potency [6] | Potency [10]
14.2%: max response [4, 12]
14.5%: max response [4, 11]

Cn1c(=O)[nH]c2ncn(C)c2c1=O
12.8%: max response [4, 12]
10.7%: max response [4, 11]
inactive: outcome [1] | outcome [3] | activity change, negative = inhibition [4] 0.383% | Potency [5] | Potency [6] | Potency [7] | Potency [8] | Potency [9]

CC(C)NCC(O)COc1ccc(CC(N)=O)cc1 (stereo unspecified)
-32.1%: max response [4, 11]
-32.6%: max response [4, 12]
inactive: outcome [3] | activity change, negative = inhibition [4] -4.52% | Potency [5] | Potency [6] | Potency [7] | Potency [8] | Potency [9]

CN(C)CCC(c1ccc(Br)cc1)c1ccccn1 (stereo unspecified)
inactive: outcome [3] | activity change, negative = inhibition [4] 0.401% | Potency [5] | Potency [6] | Potency [10] | Potency [9]
15.4%: max response [4, 11]
17.8%: max response [4, 12]

c1ccc(CN2CCC3(CCCc4ccccc43)CC2)cc1
inactive: outcome [1] | outcome [2] | outcome [3] | activity change, negative = inhibition [4] -2.7% | Potency [5] | Potency [6] | Potency [10]
-38%: max response [4, 11]
active: Potency [7] 5.01 µM | Potency [8] 5.62 µM | Potency [9] 10 µM
-39.4%: max response [4, 12]

NC1(C(=O)O)CCc2cc(C(=O)O)ccc21 (stereo unspecified)
inactive: outcome [3] | activity change, negative = inhibition [4] -2.76% | Potency [5] | Potency [10] | Potency [7] | Potency [8] | Potency [9]
-17.6%: max response [4, 11]
-22%: max response [4, 12]

CC1CCN(CC[C@H]2CCCN2S(=O)(=O)c2cccc(O)c2)CC1
7.6% and -15.4%: max response [4, 11]
inactive: outcome [3] | activity change, negative = inhibition [4] 5.39% and 1.08% | Potency [5] | Potency [6] | Potency [10]
active: Potency [8] 12.6 µM
15.3% and -11.1%: max response [4, 12]

CC(N)=NCCCC[C@@H](N)C(=O)O
inactive: outcome [3] | activity change, negative = inhibition [4] -0.966% | Potency [5] | Potency [10] | Potency [7] | Potency [8] | Potency [9]
2.75%: max response [4, 12]
1.29%: max response [4, 11]

CCCCCCC/C=C\CCCCCCCCC(=O)O
active: Potency [5] 35.5 µM
inactive: outcome [1] | outcome [2] | outcome [3] | activity change, negative = inhibition [4] -0.534% | Potency [7] | Potency [8] | Potency [9]
-11.1%: max response [4, 11]
-10.7%: max response [4, 12]

NCCNS(=O)(=O)c1cccc2c(Cl)cccc12
active: Potency [7] 7.08 µM | Potency [8] 8.91 µM | Potency [9] 12.6 µM
-2.01%: max response [4, 11]
-12.2%: max response [4, 12]
inactive: outcome [1] | outcome [2] | outcome [3] | activity change, negative = inhibition [4] -0.563% | Potency [6]

C=CCN1CCc2c(cc(O)c(O)c2Br)[C@@H](c2ccccc2)C1
inactive: outcome [3] | Potency [5] | Potency [6] | Potency [10]
active: Potency [7] 5.01 µM | Potency [8] 5.01 µM | Potency [9] 7.08 µM

COC(=O)C1=C(C)NC(C)=C([N+](=O)[O-])C1c1ccccc1C(F)(F)F (stereo unspecified)
inactive: outcome [3] | Potency [5] | Potency [6] | Potency [10]

Oc1cc(O)c2c(c1)O[C@H](c1ccc(O)c(O)c1)[C@@H](O)C2
-13.1%: max response [4, 12]
inactive: outcome [3] | activity change, negative = inhibition [4] 1.15% | Potency [6] | Potency [10] | Potency [7] | Potency [8] | Potency [9]
-12.7%: max response [4, 11]

CC1=C(C(=O)O)N2C(=O)[C@@H](NC(=O)C(N)C3=CCC=CC3)[C@H]2SC1 (stereo partly specified)
inactive: outcome [3] | Potency [5] | Potency [6] | Potency [10] | Potency [7] | Potency [8] | Potency [9]

O=C(O)C1CCCNC1 (stereo unspecified)
inactive: outcome [3] | activity change, negative = inhibition [4] 0.3% | Potency [5] | Potency [10] | Potency [7] | Potency [8] | Potency [9]
0.762%: max response [4, 12]
0.529%: max response [4, 11]

OCC1NCC(O)C(O)C1O (stereo unspecified)
inactive: outcome [3] | Potency [5] | Potency [6] | Potency [10] | Potency [7] | Potency [8] | Potency [9]

O=C(O)/C=C/c1cnc[nH]1
inactive: outcome [3] | Potency [5] | Potency [6] | Potency [10] | Potency [7] | Potency [8] | Potency [9]

CCCCCCCCCCCCCCC[C@H](O)[C@H](N)CO
inactive: outcome [1] | outcome [2] | outcome [3] | activity change, negative = inhibition [4] -9.53% | Potency [5] | Potency [9]
-83.5%: max response [4, 11]
-95.1%: max response [4, 12]
active: Potency [10] 31.6 µM

CN[C@H](CC(=O)O)C(=O)O
14.4%: max response [4, 12]
inactive: outcome [1] | outcome [2] | outcome [3] | activity change, negative = inhibition [4] 3.39% | Potency [5] | Potency [10] | Potency [7] | Potency [8] | Potency [9]
12.1%: max response [4, 11]

CC1CCN=C(N)S1 (stereo unspecified)
inactive: outcome [3] | Potency [5] | Potency [6] | Potency [10] | Potency [7]

CC(C)Cn1c(=O)n(C)c(=O)c2[nH]cnc21
8.87%: max response [4, 12]
inactive: outcome [1] | outcome [2] | outcome [3] | activity change, negative = inhibition [4] 2.93% | Potency [5] | Potency [10] | Potency [7] | Potency [8] | Potency [9]
8.14%: max response [4, 11]
